According to PubChem BioAssay:
For some assays here: Measured potencies and affinities stand elsewhere. The source made the active and inactive calls. No rule for the calls is given here.

What follows are compounds tested against Plasmodium falciparum protein kinase 6 (PK6, PF3D7_1337100) (UniProt Q8IDW1) (assay: PfPK6 kinase inhibitors, biochemical, TCAMS library (AID 1159586)). Conditions: recombinant PfPK6, Kinase-Glo ATP depletion luminescence.
Plasmodium falciparum protein kinase 6 (PK6, PF3D7_1337100), sequence (Q8IDW1 1-305): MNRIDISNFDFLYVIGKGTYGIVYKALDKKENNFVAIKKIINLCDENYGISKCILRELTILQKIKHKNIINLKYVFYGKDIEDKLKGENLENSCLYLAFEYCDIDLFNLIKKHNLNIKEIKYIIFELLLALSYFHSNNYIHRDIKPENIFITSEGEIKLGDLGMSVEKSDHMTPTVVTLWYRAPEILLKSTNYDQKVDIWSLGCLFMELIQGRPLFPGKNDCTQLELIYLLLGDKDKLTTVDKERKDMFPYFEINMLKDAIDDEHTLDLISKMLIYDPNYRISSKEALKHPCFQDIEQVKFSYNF

outcome, inactive:
N#Cc1ccc(-c2ccc(C(=O)NCCCCN3CCC(c4nc5ccccc5[nH]4)CC3)cc2)cc1, c1cncc(CCNCc2ccc(-c3ccc(CNC4Cc5ccccc5C4)cc3)cc2)c1, O=C(Nc1ccc(Cl)cc1)Nc1cccc(-c2cccc(-c3nc4ccccc4[nH]3)c2)c1, Cc1cccc2[nH]c(-c3ccc(-c4ccc(CN5CCN(C6CCN(C)CC6)CC5)cc4)cc3)nc12, CN(C)CCN(C)Cc1ccc(-c2cccc(NC(=O)c3ccc(Cl)cc3)c2)cc1, O=C(Nc1cccc(-c2ccc(NCCCN3CCCC3)nc2)c1)c1ccccc1, Cc1nnsc1C(=O)Nc1cccc(-c2cccc(-c3nc4ccc(F)cc4[nH]3)c2)c1, COc1ccc2nccc([C@@H](O)CN3CCC(NCC(=O)Nc4cc(F)cc(F)c4)CC3)c2n1, Cc1cc(N2CCCCC2)nc2ccc(NC(=O)c3cccc([N+](=O)[O-])c3)cc12, O=S(=O)(c1cc(Cl)sc1Cl)N(CCC(O)(C(F)(F)F)C(F)(F)F)Cc1cccc(O)c1, CC(=O)Nc1cc(C(=O)Nc2cccc(-c3cccc(-c4nc5ccc(C(F)(F)F)cc5[nH]4)c3)c2)ccc1C, COC(=O)c1ccc(C2OC3(C(=O)c4ccccc4C3=O)C(OC)=C2Cl)cc1C(C)=O (stereo not given), Cc1ccc(S(=O)(=O)N2CCN(C(=O)c3cc(-c4cccs4)[nH]n3)CC2)c(C)c1, O=C(NCCCN1CCOCC1)c1csc(Nc2ccc(Cl)c(Cl)c2)n1, CCCc1cc(Cc2cnc(N)nc2N)ccc1OCCCCCC(=O)OCC, CC(=NNC(=S)Nc1ccccc1Cl)c1ccccn1, O=C(Cn1c(CCc2cccc(F)c2F)nc(=O)c2cccnc21)N(Cc1ccc(-c2ccc(C(F)(F)F)cc2)cc1)C1CCN(C2CCOCC2)CC1, CCn1c(-c2ccccc2)cc2nnc3ccccc3c21, CCCc1ccc(S(=O)(=O)NC2CCN(c3ccnc(Nc4ccc(OC)cc4)n3)C2)cc1 (stereo not given), O=C(C=Cc1cccs1)Nc1ccc(-c2nc3ccccc3[nH]2)cc1, O=C(CC1SC(N2N=C(c3cccs3)CC2c2ccccc2)=NC1=O)Nc1ccc(Cl)cc1 (stereo not given), O=C(NCc1ccc(Cl)c(Cl)c1)c1ccc(-c2nc3ccc(Cl)cc3[nH]2)cc1, C=C[C@H]1CN(CCCCCCC)CC[C@H]1CC(=O)Nc1cnnc2ccc(OC)cc12, O=C(Cc1ccc(NC(=O)c2ccc(O)c(-c3ccc(Cl)c(Cl)c3)c2)cc1)NCCc1ccc(Cl)c(Cl)c1, COc1cc2c(c(Cl)c1OC)CCN(Cc1ccccc1)CC2c1ccc(C(N)=O)cc1 (stereo not given), Clc1cnc2ccc3c(c2c1CCN1CCC(NCc2cc4c(cn2)OCCO4)CC1)OCCO3, Cc1cccc2[nH]c(-c3cccc(-c4ccc(CNCCCN5CCCC5=O)cc4)c3)nc12, Cc1nc2nc(N)nc(N)c2c(C)c1Cc1ccccc1, CC(C)(C)c1ccc(C(=O)Nc2cccc(Nc3c(C(=O)NCc4cccc(C(F)(F)F)c4)cnc4c(O)cccc34)c2)cc1, NCCCNc1nccc(N2CCc3ncnc(Nc4ccc(OCc5cccc(F)c5)c(Cl)c4)c3C2)n1, COc1cc2nc(N3CCC(CNC(=O)c4cccc5cccnc45)CC3)nc(N)c2cc1OC, S=C(Nc1cccc(Cl)c1)NC1CCN(c2ccnc3cc(Cl)ccc23)C1 (stereo not given), Cc1cccc2[nH]c(-c3cccc(-c4ccc(NC(=O)C(=O)c5cccn5C)cc4)c3)nc12, Cc1cc(N[C@@H](Cc2ccccc2)C(=O)NCc2cccc(F)c2)nc(Nc2ccccc2)n1, CN1CCCN(Cc2ccc(-c3ccc(NC(=O)c4cccc(Cl)c4)cc3)cc2)CC1, CCS(=O)(=O)c1ccc(-c2cnc3[nH]cc(-c4ccc(N)cc4)c3c2)cc1, CC(C)c1ccc(OCC(O)CN(CCN2CCOCC2)C(=O)Nc2ccc(Br)cc2)cc1 (stereo not given), CN1CCc2cc(Br)c(O)cc2C1Cc1ccccc1Cl (stereo not given), OC1CCC(Nc2ccc3ncc(-c4ccc5ccccc5c4)n3n2)CC1 (stereo not given), COc1ccc(Nc2cc(C)c3cc(NC(=O)c4ccncc4)ccc3n2)cc1

The compounds below were run against Protein kinase 7 (PK7), Plasmodium falciparum 3D7 (PF3D7_0213400) (UniProt Q7YTF7) (assay: inhibition of Plasmodium PK7 catalytic activity – biochemical, TCAMS antimalarial set, Kinase-Glo luminescence (AID 1159587)). Conditions: recombinant PfPK7, Kinase-Glo ATP depletion luminescence.
Protein kinase 7 (PK7), Plasmodium falciparum 3D7 (PF3D7_0213400), sequence (Q7YTF7 1-343): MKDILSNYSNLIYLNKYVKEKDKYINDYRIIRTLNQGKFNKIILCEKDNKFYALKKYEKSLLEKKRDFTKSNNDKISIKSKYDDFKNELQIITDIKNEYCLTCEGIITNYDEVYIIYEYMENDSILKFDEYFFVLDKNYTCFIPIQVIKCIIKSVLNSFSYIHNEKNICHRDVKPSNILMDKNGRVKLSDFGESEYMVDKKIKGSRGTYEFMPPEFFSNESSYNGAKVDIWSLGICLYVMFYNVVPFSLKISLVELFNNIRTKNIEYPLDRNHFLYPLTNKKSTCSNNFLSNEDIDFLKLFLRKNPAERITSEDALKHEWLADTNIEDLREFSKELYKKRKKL

outcome, inactive:
N#Cc1ccc(-c2ccc(C(=O)NCCCCN3CCC(c4nc5ccccc5[nH]4)CC3)cc2)cc1, c1cncc(CCNCc2ccc(-c3ccc(CNC4Cc5ccccc5C4)cc3)cc2)c1, O=C(Nc1ccc(Cl)cc1)Nc1cccc(-c2cccc(-c3nc4ccccc4[nH]3)c2)c1, Cc1cccc2[nH]c(-c3ccc(-c4ccc(CN5CCN(C6CCN(C)CC6)CC5)cc4)cc3)nc12, CN(C)CCN(C)Cc1ccc(-c2cccc(NC(=O)c3ccc(Cl)cc3)c2)cc1, O=C(Nc1cccc(-c2ccc(NCCCN3CCCC3)nc2)c1)c1ccccc1, Cc1nnsc1C(=O)Nc1cccc(-c2cccc(-c3nc4ccc(F)cc4[nH]3)c2)c1, COc1ccc2nccc([C@@H](O)CN3CCC(NCC(=O)Nc4cc(F)cc(F)c4)CC3)c2n1, Cc1cc(N2CCCCC2)nc2ccc(NC(=O)c3cccc([N+](=O)[O-])c3)cc12, O=S(=O)(c1cc(Cl)sc1Cl)N(CCC(O)(C(F)(F)F)C(F)(F)F)Cc1cccc(O)c1, CC(=O)Nc1cc(C(=O)Nc2cccc(-c3cccc(-c4nc5ccc(C(F)(F)F)cc5[nH]4)c3)c2)ccc1C, COC(=O)c1ccc(C2OC3(C(=O)c4ccccc4C3=O)C(OC)=C2Cl)cc1C(C)=O (stereo not given), Cc1ccc(S(=O)(=O)N2CCN(C(=O)c3cc(-c4cccs4)[nH]n3)CC2)c(C)c1, O=C(NCCCN1CCOCC1)c1csc(Nc2ccc(Cl)c(Cl)c2)n1, CCCc1cc(Cc2cnc(N)nc2N)ccc1OCCCCCC(=O)OCC, CC(=NNC(=S)Nc1ccccc1Cl)c1ccccn1, O=C(Cn1c(CCc2cccc(F)c2F)nc(=O)c2cccnc21)N(Cc1ccc(-c2ccc(C(F)(F)F)cc2)cc1)C1CCN(C2CCOCC2)CC1, CCn1c(-c2ccccc2)cc2nnc3ccccc3c21, CCCc1ccc(S(=O)(=O)NC2CCN(c3ccnc(Nc4ccc(OC)cc4)n3)C2)cc1 (stereo not given), O=C(C=Cc1cccs1)Nc1ccc(-c2nc3ccccc3[nH]2)cc1, O=C(CC1SC(N2N=C(c3cccs3)CC2c2ccccc2)=NC1=O)Nc1ccc(Cl)cc1 (stereo not given), O=C(NCc1ccc(Cl)c(Cl)c1)c1ccc(-c2nc3ccc(Cl)cc3[nH]2)cc1, C=C[C@H]1CN(CCCCCCC)CC[C@H]1CC(=O)Nc1cnnc2ccc(OC)cc12, O=C(Cc1ccc(NC(=O)c2ccc(O)c(-c3ccc(Cl)c(Cl)c3)c2)cc1)NCCc1ccc(Cl)c(Cl)c1, COc1cc2c(c(Cl)c1OC)CCN(Cc1ccccc1)CC2c1ccc(C(N)=O)cc1 (stereo not given), Clc1cnc2ccc3c(c2c1CCN1CCC(NCc2cc4c(cn2)OCCO4)CC1)OCCO3, Cc1cccc2[nH]c(-c3cccc(-c4ccc(CNCCCN5CCCC5=O)cc4)c3)nc12, Cc1nc2nc(N)nc(N)c2c(C)c1Cc1ccccc1, CC(C)(C)c1ccc(C(=O)Nc2cccc(Nc3c(C(=O)NCc4cccc(C(F)(F)F)c4)cnc4c(O)cccc34)c2)cc1, NCCCNc1nccc(N2CCc3ncnc(Nc4ccc(OCc5cccc(F)c5)c(Cl)c4)c3C2)n1, COc1cc2nc(N3CCC(CNC(=O)c4cccc5cccnc45)CC3)nc(N)c2cc1OC, S=C(Nc1cccc(Cl)c1)NC1CCN(c2ccnc3cc(Cl)ccc23)C1 (stereo not given), Cc1cccc2[nH]c(-c3cccc(-c4ccc(NC(=O)C(=O)c5cccn5C)cc4)c3)nc12, Cc1cc(N[C@@H](Cc2ccccc2)C(=O)NCc2cccc(F)c2)nc(Nc2ccccc2)n1, CN1CCCN(Cc2ccc(-c3ccc(NC(=O)c4cccc(Cl)c4)cc3)cc2)CC1, CCS(=O)(=O)c1ccc(-c2cnc3[nH]cc(-c4ccc(N)cc4)c3c2)cc1, CC(C)c1ccc(OCC(O)CN(CCN2CCOCC2)C(=O)Nc2ccc(Br)cc2)cc1 (stereo not given), CN1CCc2cc(Br)c(O)cc2C1Cc1ccccc1Cl (stereo not given), OC1CCC(Nc2ccc3ncc(-c4ccc5ccccc5c4)n3n2)CC1 (stereo not given), COc1ccc(Nc2cc(C)c3cc(NC(=O)c4ccncc4)ccc3n2)cc1
